High-throughput results from PubChem.
Compounds with a hit are over-represented: about 0.59% of the library has one in this group of screens.
Rango complex inh = Rango-importin beta binding inhibition | AID 540263 | hit rate 0.031% among 340,000 | Potency, µM (highest dose often 92.2 µM) | Rango CFP/YFP FRET sensor + importin beta, 45 min; note: nearly all actives have a fitted effect of over 15% in size
Target sequence (Q14974 whole entry, looked up): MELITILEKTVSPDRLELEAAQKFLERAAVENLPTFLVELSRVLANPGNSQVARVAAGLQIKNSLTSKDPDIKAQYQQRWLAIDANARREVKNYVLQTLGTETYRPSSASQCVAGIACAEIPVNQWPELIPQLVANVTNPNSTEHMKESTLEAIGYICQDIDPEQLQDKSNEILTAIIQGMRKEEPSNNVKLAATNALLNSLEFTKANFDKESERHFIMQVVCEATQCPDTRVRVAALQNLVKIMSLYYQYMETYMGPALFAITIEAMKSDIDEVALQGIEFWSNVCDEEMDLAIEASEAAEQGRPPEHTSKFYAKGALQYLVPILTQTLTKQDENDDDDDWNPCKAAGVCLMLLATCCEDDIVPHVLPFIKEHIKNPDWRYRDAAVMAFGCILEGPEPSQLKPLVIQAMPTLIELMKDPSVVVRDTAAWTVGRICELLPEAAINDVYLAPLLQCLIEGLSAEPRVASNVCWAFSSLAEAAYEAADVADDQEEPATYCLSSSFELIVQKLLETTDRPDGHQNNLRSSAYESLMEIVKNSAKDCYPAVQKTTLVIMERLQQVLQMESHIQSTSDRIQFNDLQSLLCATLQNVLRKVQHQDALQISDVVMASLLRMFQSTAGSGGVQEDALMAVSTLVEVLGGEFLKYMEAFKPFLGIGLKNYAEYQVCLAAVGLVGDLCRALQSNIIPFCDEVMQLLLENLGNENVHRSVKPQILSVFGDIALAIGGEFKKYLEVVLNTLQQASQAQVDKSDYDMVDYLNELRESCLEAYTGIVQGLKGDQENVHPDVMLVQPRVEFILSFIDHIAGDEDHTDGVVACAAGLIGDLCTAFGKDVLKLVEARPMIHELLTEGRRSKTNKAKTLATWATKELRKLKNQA
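Inhibition scored from the CFP 486 nm/YFP 530 nm FRET ratio 45 min after adding 0.125 microM importin beta to 50 nM Rango biosensor preincubated 5 min with compound (room temperature, PBS with DTT, Tween-20, BSA). No-importin wells as positive control.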
Giardia killer = kills Giardia lamblia. Giardia lamblia trophozoite viability. activity change, % at 7.66 µM, hits read low. hit rate 0.15% among 340,000. AID 540267; in the data active = activity change below about -80%; inconclusive = between about -30% and that limit;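 note: parasites exposed to compound for two days anaerobically before the ATP read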
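Viability, read as ATP luminescence: trophozoites at 100 cells/well, compound added, 48 hrs anaerobic at 37 deg C, then 15-30 min room-temperature development before reading.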
Rango release inh = inhibitors of RanGTP-induced Rango-importin beta complex dissociation; O95149+P62826; Biochemical FRET Rango-importin beta, RanGTP-induced dissociation; Potency, µM (series often up to 46.1 µM); hit rate 0.071% among 340,000; AID 540253; note: nearly all actives have a fitted effect of over 45% in size
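Compounds sat 5 min at room temperature with 0.1 uM Rango biosensor plus 0.25 uM importin beta, then FRET pre-read. RanGTP-RCC1 (0.6 uM Ran, 2mM GTP, 0.2 uM RCC1) added for 45 min, and the CFP/YFP post-read measured blocked complex dissociation.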
a7 integrin act = activators of alpha7 integrin expression for muscular dystrophy; hit rate 0.064% among 350,000; Potency, µM (highest dose often 38.3 µM), hits mostly activators; alpha7betagal myoblasts, beta-gal FDG fluorescence, 48 h; active = well fitted activation curve with a large enough effect; inconclusive = small, poorly fitted or top-dose-only effect; inactive = no such curve, though single readings can be large or run the other way; note: nearly all actives have a fitted effect of over 60% in size
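alpha7betagal+/- myoblasts (passage 13, 250/well) treated 48 h at 37C with compounds at 1:260 dilution of DMSO stock. Lysed, then beta-galactosidase activity read as FDG fluorescence (ex 480/em 540) after 30 min, with pre-read for autofluorescence.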
uPA surface inh = inhibitors of cell surface uPA generation; cell surface uPA generation assay, qHTS; Potency, µM (top dose mostly 38.3 µM), actives largely listed as inhibitors; hit rate 0.31% among 330,000; AID 540303; active = well fitted inhibition curve with a large enough effect; inconclusive = small, poorly fitted or top-dose-only effect; inactive = no such curve, though single readings can be large or run the other way; tested in mouse RAW 264.7 cells; note: nearly all actives have a fitted effect of over 55% in size
Of the large screens only hits and unclear results are named; the others gave an inactive call; ! = repeats disagree; [ ] = another dose, or the depositor's remark. Unless noted, calls come from the whole dose curve.

O=S(=O)(c1cccs1)N1CN(CC2CCCO2)c2nc3ccccc3nc21 (configuration not stated)	none
COc1ccccc1N(CC(=O)N1CCCCC1C)S(=O)(=O)c1ccc(Cl)cc1 (configuration not stated)	none (no result: Rango complex inh, Giardia killer, Rango release inh, uPA surface inh)
COc1cc(CN2CCc3ccccc3C2)ccc1O	uPA surface inh 2.82µM
COc1ccc(OCCOC(=O)CN2C(=O)NC3(CCCC3)C2=O)cc1	uPA surface inh inconclusive
O=[N+]([O-])c1cccn2cc(-c3ccc(Br)cc3)nc12	Giardia killer -99
COc1cc(/C=C/c2cc(C(=O)O)c3ccccc3n2)ccc1OC(F)F	Giardia killer inconclusive, uPA surface inh 2.82µM
Cc1cccc(NC(=O)c2c(NC(=O)c3ccccc3)sc3c2CCCC3)c1	none (no result: Rango complex inh, Rango release inh, a7 integrin act, uPA surface inh)
Cc1cnc2c3c(cc(Cl)c2c1)-c1ccccc1S(=O)(=O)N3	none (no result: Rango complex inh, Rango release inh, a7 integrin act, uPA surface inh)
Nc1ccccc1-c1n[nH]c(=S)s1	Rango complex inh inconclusive, Rango release inh 15µM
c1ccc(Nc2nc3ccccc3n3nnnc23)cc1	Rango complex inh inconclusive, Rango release inh 21µM
OCCN=c1cc(-c2ccccc2)oc2ccc(Cl)cc12	none
O=c1cc2c(c(-c3ccccc3)n1Cc1ccccc1)[C@@H](CCO)NC2	none
COC(=O)N1CC=CC1(C)C(=O)NCc1cc(F)cc(C(F)(F)F)c1 (configuration not stated)	uPA surface inh 7.94µM
COc1ccc(C2/C=C\CN(C(=O)C3CC3)C(Cc3ccccc3)C(=O)N2Cc2ccc(F)cc2)cc1 (configuration not stated)	none (no result: Rango complex inh, Rango release inh, a7 integrin act, uPA surface inh)
CCC(CO)Oc1cc(NCc2ccc(Cl)cc2Cl)c2ncn(C(C)C)c2c1 (configuration not stated)	uPA surface inh 8.9µM
Cc1ccc(N(C)S(=O)(=O)c2ccc(-c3cc(C)no3)s2)cc1	uPA surface inh 2.24µM
CC1CCC(C(C)C)C(OC(=O)Cn2c(-c3ccccc3)[n+](C)c3ccccc32)C1 (configuration not stated)	uPA surface inh 4.47µM!
COc1cc(OC)c(C2=NOC(C(=O)NCc3cccnc3)C2)cc1Cl (configuration not stated)	a7 integrin act inconclusive, uPA surface inh 10µM
COc1ccc(NS(=O)(=O)c2cc(NC(=O)[C@@H](NC(=O)c3ccccc3)C(C)C)ccc2C)cc1	uPA surface inh 12.6µM
CCCN1C=CC(=C2C(=O)c3ccccc3C2=O)C=C1	Giardia killer -97.0 (no result: uPA surface inh)
COc1cc(NC(=O)CN2C(=O)C(=O)N(C3CCCC3)C2=O)cc(OC)c1	none
COc1ccc(-n2c(C)cc(C(=O)COc3ccc(C)nc3[N+](=O)[O-])c2C)cc1	Giardia killer -81
COc1ccc(/C=N/NC(=O)CCn2cnc(-c3ccccc3)c2-c2ccccc2)cc1	uPA surface inh 1.12µM
COc1ccc(OC)c(C2=NOC(C(=O)NCc3cccnc3)C2)c1 (configuration not stated)	none
Cn1c(=O)c2c(ncn2CC(=O)OCC(=O)c2ccc(Br)cc2)n(C)c1=O	none (no result: Rango complex inh, Giardia killer, Rango release inh, uPA surface inh)
CC1(C)Oc2cc3oc(-c4cc(O)cc(O)c4)cc3cc2CC1O (configuration not stated)	Giardia killer inconclusive, uPA surface inh 8.9µM
Cc1cc(Br)ccc1NC(=O)CSCc1c(C)noc1C	none
COc1ccccc1N1C(=O)S/C(=C\c2cc(C)n(C)c2C)C1=O	Rango complex inh inconclusive, Rango release inh 18µM
CCn1cc(/C=C2\SC(=O)N(CC(=O)Nc3ccc4c(c3)OCO4)C2=O)c2ccccc21	none
O=C(NN=Cc1c(O)ccc2ccccc12)c1ccc2c(c1)OCO2	Rango complex inh inconclusive, Rango release inh inconclusive, uPA surface inh 8.9µM
CCOc1ccccc1CNS(=O)(=O)c1ccc(-c2cnc(C3CC3)o2)cc1	uPA surface inh 0.28µM
COc1ccc(NS(=O)(=O)c2cc(NC(=O)c3ccc(=O)[nH]c3)ccc2C)cc1	Giardia killer inconclusive
CCOc1ccc(N(CC(=O)Nc2ccccc2Cl)S(C)(=O)=O)cc1	uPA surface inh 10µM
COc1ccc(OCC(=O)N2CCc3ccccc32)c([N+](=O)[O-])c1	none (no result: Rango complex inh, Giardia killer, Rango release inh, uPA surface inh)
O=S1(=O)C2CC3CCC2(CN1Cc1cccc(F)c1)O3 (configuration not stated)	none (no result: Rango complex inh, Rango release inh, a7 integrin act, uPA surface inh)
CCC(CCNC(=O)c1ccccc1)(CCNC(=O)c1ccccc1)[N+](=O)[O-]	none
Cc1ccc(-c2cn3cccc(C)c3n2)cc1	none
CCCCCCN1C=CC(=C2C(=O)c3ccccc3C2=O)C=C1	Rango complex inh inconclusive, Giardia killer inconclusive, a7 integrin act inconclusive, uPA surface inh inconclusive
CCN(CC)c1ccc2cc(-c3nc4ccccc4n3C)c(=O)oc2c1	Rango complex inh inconclusive, Rango release inh inconclusive
CC(C)(C)OC(=O)NCCCCCNC(=O)c1[nH]cnc1C(=O)Nc1ccc(Cl)cc1	uPA surface inh 6.3µM
CC(C)CC(=O)/C(=C\c1ccc(Cl)cc1Cl)n1cncn1	uPA surface inh 7.1µM
O=C(N/N=C/c1ccc([N+](=O)[O-])o1)c1cn(-c2ccccc2)nc1-c1ccccc1	Giardia killer -95, Rango release inh inconclusive
Cc1ccc(NC(=O)Cn2cnc3c(NCc4ccccc4)ncnc32)cc1C	none
O=C(N/N=C/c1ccc([N+](=O)[O-])o1)c1ccccc1-n1cccc1	Giardia killer -99
O=C(N/N=C/c1ccc([N+](=O)[O-])o1)c1cn(-c2ccccc2)nc1-c1ccc(Cl)cc1	Giardia killer -90
CCc1nn(-c2ccccc2)c2c1-c1cc(OC)c(OC)cc1C1(N2)C(=O)Nc2ccccc21 (configuration not stated)	Rango complex inh inconclusive, Rango release inh 16µM
Cc1cc2[nH]c3c4ccccc4nc(C)c3c2cc1C	Rango complex inh inconclusive, a7 integrin act inconclusive, uPA surface inh 10µM
O=C(CCl)N=c1sccn1Cc1cccc2ccccc12	uPA surface inh 0.22µM
COc1ccc(-c2nc3cccc(C)n3c2Nc2ccc(C)cc2)cc1	none (no result: Rango complex inh, Rango release inh, a7 integrin act, uPA surface inh)
O=C(NCCN1CCCCC1)c1ccc(Oc2cc(Cl)cc(Cl)c2)o1	Rango release inh 16µM
COc1cc2c(cc1OC)C1(Nc3c-2c(C)nn3-c2ccccc2)C(=O)Nc2ccccc21 (configuration not stated)	Rango complex inh inconclusive
O=C(N/N=C\c1ccccc1)c1ccccc1-n1cccc1	none
CC[C@H](C)[C@H]1O[C@]2(CC[C@@H]1C)C[C@@H]1C[C@@H](CC=C(C)[C@@H](O[C@H]3C[C@H](OC)[C@@H](O[C@H]4C[C@H](OC)[C@@H](O)[C@H](C)O4)[C@H](C)O3)[C@@H](C)C=CC=C3CO[C@@H]4[C@H](O)C(C)=C[C@@H](C(=O)O1)[C@]34O)O2	uPA surface inh 2.5µM (no result: a7 integrin act)
